Among the data in PubChem BioAssay (EPA / NIEHS) are outcome and AC50 values, retold here.

One test concerns the target THRB (gene 7068) (UniProt P10828). The experiment in a line: TOX21_TRB_BLA_Agonist_Followup_ratio: Tox21 Thyroid Hormone Receptor beta Agonism Beta-lactamase (BLA) Follow-Up Assay, Ratio (AID 2283954; active means hit-call score of the fitted dose curve at least 0.9, where 1 is the maximum). A digest of the protocol: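 Agonist mode: compounds (11-point, triplicate) incubated 18 h with HEK293T cells carrying GAL4-DBD/human TRβ-LBD and UAS-β-lactamase. Blue/green (460/530 nm) FRET ratio read after 2 h CCF4-AM loading; CellTiter-Glo viability run in the same plates.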

Test [1] is described as follows: CCTE_Harrill_HTTr_Viability_DMEM_6hr: (Pilot) CCTE's 6-hour Cell Viability Assessment for the High-Throughput Transcriptomics (HTTr) Platform, in MCF-7 cells cultured in DMEM + 10% fetal bovine serum, Harrill Lab (AID 2283973). A digest of the protocol: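 Propidium iodide uptake imaged by high-content analysis after six hours of chemical treatment in an eight-concentration series. Cells: MCF-7 grown in DMEM with 10% fetal bovine serum; DMSO as baseline.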

Test [2] is described as follows: CCTE_Harrill_HTTr_Viability_DMEM_12hr: (Pilot) CCTE's 12-hour Cell Viability Assessment for the High-Throughput Transcriptomics (HTTr) Platform, in MCF-7 cells cultured in DMEM + 10% fetal bovine serum, Harrill Lab (AID 2283974). In short, it runs like this: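 Propidium iodide dye exclusion imaged by high-content microscopy after 12 h chemical exposure (eight concentrations) of MCF-7 cells grown in DMEM plus 10% FBS; values fitted in both directions relative to DMSO.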

Test [3] in a line: CCTE_Harrill_HTTr_Viability_DMEM_24hr: (Pilot) CCTE's 24-hour Cell Viability Assessment for the High-Throughput Transcriptomics (HTTr) Platform, in MCF-7 cells cultured in DMEM + 10% fetal bovine serum, Harrill Lab (AID 2283975). In short, it runs like this: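 Pilot study: propidium iodide dye exclusion, imaged by high content microscopy, after 24 h compound exposure (eight concentrations) in MCF-7 cultured in DMEM + 10% fetal bovine serum; DMSO served as negative control and baseline.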

Test [4] is described as follows: CCTE_Harrill_HTTr_Viability_PRF_DMEM_6hr: (Pilot) CCTE's 6-hour Cell Viability Assessment for the High-Throughput Transcriptomics (HTTr) Platform, in MCF-7 cells cultured phenol red-free DMEM + 10% charcoal-stripped fetal bovine serum, Harrill Lab (AID 2283976). In short, it runs like this:
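Membrane integrity by high-content imaging of propidium iodide uptake, six hours after dosing with eight concentrations. Cells: MCF-7 grown in phenol red-free DMEM plus 10% charcoal-stripped serum; DMSO serves as baseline for bidirectional fits.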

Test [5] is described as follows: CCTE_Harrill_HTTr_Viability_PRF_DMEM_12hr: (Pilot) CCTE's 12-hour Cell Viability Assessment for the High-Throughput Transcriptomics (HTTr) Platform, in MCF-7 cells cultured in phenol red-free DMEM + 10% charcoal-stripped fetal bovine serum, Harrill Lab (AID 2283977). A digest of the protocol:
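Membrane integrity was scored via propidium iodide dye exclusion imaging, fitted in both directions relative to DMSO. Compounds ran as eight-point dilutions for 12 hours on MCF-7 grown in phenol red-free DMEM plus 10% charcoal-stripped serum.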

Test [6] in a line: CCTE_Harrill_HTTr_Viability_PRF_DMEM_24hr: (Pilot) CCTE's 24-hour Cell Viability Assessment for the High-Throughput Transcriptomics (HTTr) Platform, in MCF-7 cells cultured in phenol red-free DMEM + 10% charcoal-stripped fetal bovine serum, Harrill Lab (AID 2283980). A digest of the protocol:
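Propidium iodide exclusion imaged at 24 h after dosing scores viability; cells were MCF-7 grown in phenol red-free DMEM plus 10% charcoal-stripped serum, tested in eight concentrations, fitted in both directions against DMSO.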

A short description of test [7]: CCTE_Harrill_HTTr_Apoptosis_DMEM_6hr: (Pilot) CCTE's 6-hour Apoptosis Assessment for the High-Throughput Transcriptomics (HTTr) Platform, in MCF-7 cells cultured in DMEM + 10% fetal bovine serum, Harrill Lab (AID 2283981). In short, it runs like this:
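MCF-7 cells grown in DMEM + 10% FBS were exposed for 6 hours to an eight-point dilution series. CellEvent Caspase 3/7 Green signal was imaged; activity fitted bidirectionally against DMSO.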

Test [8] can be described thus: CCTE_Harrill_HTTr_Apoptosis_DMEM_12hr: (Pilot) CCTE's 12-hour Apoptosis Assessment for the High-Throughput Transcriptomics (HTTr) Platform, in MCF-7 cells cultured in DMEM + 10% fetal bovine serum, Harrill Lab (AID 2283982). A digest of the protocol: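 Caspase-3/7 activity was measured by high-content imaging (CellEvent Caspase 3/7 Green) after a 12-hour exposure of MCF-7 cells grown in DMEM with 10% FBS. Eight-point concentration series, fitted bidirectionally against vehicle.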

Test [9] in a line: CCTE_Harrill_HTTr_Apoptosis_DMEM_24hr: (Pilot) CCTE's 24-hour Apoptosis Assessment for the High-Throughput Transcriptomics (HTTr) Platform, in MCF-7 cells cultured in DMEM + 10% fetal bovine serum, Harrill Lab (AID 2283983). In short, it runs like this:
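Caspase-3/7 activity read by high-content imaging (CellEvent Green reagent) 24 h after dosing. MCF-7 cells grown in DMEM with 10% FBS received an eight-point concentration series; fits were bidirectional versus DMSO.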

The nature of test [10]: CCTE_Harrill_HTTr_Apoptosis_PRF_DMEM_6hr: (Pilot) CCTE's 6-hour Apoptosis Assessment for the High-Throughput Transcriptomics (HTTr) Platform, in MCF-7 cells cultured phenol red-free DMEM + 10% charcoal-stripped fetal bovine serum, Harrill Lab (AID 2283984). In short, it runs like this: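 Caspase-3/7 activity (CellEvent Green) read by high-content imaging 6 h after dosing, eight concentrations. Cells: MCF-7, phenol red-free DMEM with 10% charcoal-stripped serum. Curves fit both directions against DMSO.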

The nature of test [11]: CCTE_Harrill_HTTr_Apoptosis_PRF_DMEM_12hr: (Pilot) CCTE's 12-hour Apoptosis Assessment for the High-Throughput Transcriptomics (HTTr) Platform, in MCF-7 cells cultured in phenol red-free DMEM + 10% charcoal-stripped fetal bovine serum, Harrill Lab (AID 2283985). A digest of the protocol:
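Caspase-3/7 activity by CellEvent Green high content imaging after 12 h compound exposure (eight concentrations) in MCF-7 grown in phenol red-free DMEM plus 10% charcoal-stripped serum; DMSO as baseline.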

The nature of test [12]: CCTE_Harrill_HTTr_Apoptosis_PRF_DMEM_24hr: (Pilot) CCTE's 24-hour Apoptosis Assessment for the High-Throughput Transcriptomics (HTTr) Platform, in MCF-7 cells cultured in phenol red-free DMEM + 10% charcoal-stripped fetal bovine serum, Harrill Lab (AID 2283986). In short, it runs like this: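 Eight concentrations tested for 24 h on MCF-7 grown in charcoal-stripped serum, phenol red-free DMEM. High content imaging of CellEvent Caspase 3/7 Green signal gives apoptosis read-out, fitted both ways relative to DMSO.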

Records with an inconclusive call do not appear. Calls of active or inactive are those of the source. How the source made its calls, unless noted: active means hit-call score of the fitted dose curve at least 0.9, where 1 is the maximum; inactive means score below 0.9.

Chain of THRB (gene 7068) (P10828 whole entry, looked up, the tested form may be a part): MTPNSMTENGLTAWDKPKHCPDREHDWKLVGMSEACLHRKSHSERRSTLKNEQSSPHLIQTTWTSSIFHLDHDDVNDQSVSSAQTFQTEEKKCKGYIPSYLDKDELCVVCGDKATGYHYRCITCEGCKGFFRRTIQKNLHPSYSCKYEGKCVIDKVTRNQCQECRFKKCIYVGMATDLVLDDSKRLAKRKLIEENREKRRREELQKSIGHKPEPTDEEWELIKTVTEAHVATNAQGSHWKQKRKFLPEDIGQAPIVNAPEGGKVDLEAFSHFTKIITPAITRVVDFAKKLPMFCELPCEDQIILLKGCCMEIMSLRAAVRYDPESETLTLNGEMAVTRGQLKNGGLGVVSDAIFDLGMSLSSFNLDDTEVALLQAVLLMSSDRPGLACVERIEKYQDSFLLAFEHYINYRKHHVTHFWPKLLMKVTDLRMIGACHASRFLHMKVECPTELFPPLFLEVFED

In the case of `CC(C)(c1ccccc1)c1ccc(O)c(C(C)(C)c2ccccc2)c1`, the outcome with THRB (gene 7068) was inactive.

For the compound `C=C(C)C(=O)[O][Sn]([CH2]CCC)([CH2]CCC)[CH2]CCC`, the concentration at half-maximal activity (AC50) with THRB (gene 7068) is 68.3 µM (active).

On to `C[C@@H]1C[C@@H]([C@H](O)CC2CC(=O)NC(=O)C2)C(=O)[C@@H](C)C1`, for which the result in [1], in test [2], in test [4], in test [5], in test [7] and in test [8] was inactive. In addition, the outcome in [9], in test [10], in [11] and in [12] was inactive. Further, the values for the concentration at half-maximal activity (AC50) in test [3] and in test [6] were 7.82 µM (active) and 9.42 µM (active), respectively.
